In PubChem BioAssay (NCI) one finds growth inhibition data, which are given here for 20 compounds.

Each structure is given as a SMILES string. This is part of a sample that, as a whole, favours compounds with a hit. Of some 79,000 tested, about 15% had one in any assay. Unmarked numbers belong to inactive results. The source made the active and inactive calls. Cut-off read from the data, not from the text of the source: active = growth inhibition above about 70%; inactive = the rest. *1 amine or outer side, *2 acyl side, *3 side chain or, on linkers, in order; H or OH if unused. Where a SMILES comes first, the peptide text is derived from it. [ ]: non-standard residue; d: D form. X8 = C=CCC(O[*:1])C(=O)[*:2]; NMeV = CN[CH](C(=O)O)C(C)C; NMeA = CN[CH](C)C(=O)O; βAla = NCCC(=O)O

Test [1] can be described thus: NCI Yeast Anticancer Drug Screen. Data for the rad50 strain (AID 155).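 Note: 0% = growth of vehicle-only cultures of the same strain.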 The conditions noted are these: S. cerevisiae rad50 strain growth inhibition; at 50.0 µM; active compounds read high. Put shortly:
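DNA repair mutant yeast, compound exposure, growth read-out; inhibition is taken relative to vehicle.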

Test [2] is described as follows: NCI Yeast Anticancer Drug Screen. Data for the mec2-1 strain (AID 157). The conditions noted are these: S. cerevisiae mec2-1 strain, at 50.0 µM, active compounds read high. In short, it runs like this: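 Using mec2-1 yeast: add compound, measure growth, express inhibition versus vehicle-treated cultures.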
Test [3] in a line: NCI Yeast Anticancer Drug Screen. Data for the sgs1 mgt1 strain (AID 161).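 Note: 0% = growth of cultures given vehicle only.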 To be noted: S. cerevisiae sgs1 mgt1 strain, at 50.0 µM, active compounds read high. In short, it runs like this: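 Compounds are added to genetically altered yeast, and growth is compared with cultures given vehicle alone to give percent inhibition.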
Test [4] in a line: NCI Yeast Anticancer Drug Screen. Data for the cln2 rad14 strain (AID 165).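 Note: 0% = growth equal to vehicle treated cultures.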 The conditions noted are these: S. cerevisiae cln2 rad14 strain, at 50.0 µM, active compounds read high. Put shortly:
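Yeast strain cln2 rad14, bearing defects in cell cycle control and DNA repair, serves as the test system; values reflect growth inhibition compared with vehicle.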

A short description of test [5]: NCI Yeast Anticancer Drug Screen. Data for the bub3 strain (AID 167). The conditions noted are these: S. cerevisiae bub3 mutant strain, at 50.0 µM, active compounds read high. In short, it runs like this: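 In this screen, a yeast mutant lacking normal mitotic checkpoint function is challenged with compound. Relative growth versus vehicle gives the inhibition value.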
A short description of test [6]: NCI Yeast Anticancer Drug Screen. Data for the mlh1 rad18 strain (AID 175). The conditions noted are these: S. cerevisiae mlh1 rad18 strain growth inhibition; at 50.0 µM; active compounds read high. Put shortly:
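Steps: expose repair-defective yeast to compound; measure growth; express inhibition against vehicle-treated controls.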

As to `CCCCCCC(C)NCC(=O)Nc1ccccc1C` (stereo not given), the growth inhibition in test [1] was -2.7%; in test [2] it was 14.2%; in test [3] it was 25.6%; in test [4], -44.7%; in test [5], 59.7%; in test [6] it was 30.6%.
For the compound `CCCNc1nc2c(s1)c1c(O)c3c(O)c(C)c4c(c32)C(=O)C(C)(O/C=C\C(OC)C(C)C(OC(C)=O)C(C)C(O)C(C)C(O)C(C)/C=C/C=C(/C)C(=O)N1)O4` (stereo not given), the growth inhibition in test [1] was 8.75%; in test [2] it was 9.7%; in test [3], 3.2%; in test [4], 10.2%; in test [5], 14.2%; in test [6] it was 17.3%.
`CC(=O)OCC12CCC(O1)C1C(=O)OC(=O)C12` (stereo not given): the growth inhibition in test [1] was -3.85%; in test [2], -2.25%; in test [3] it was -9.2%; in test [4], -3.4%; in test [5], -11.1%; in test [6], 1.05%.
Take `COC(=O)c1ccc(OC)cc1O`: the growth inhibition in test [1] was 1.5%; in test [2], 1.8%; in test [3], -13.4%; in test [4] it was -19.9%; in test [5] it was 3.2%; in test [6], -2%.
For the compound `Cc1cc(Br)ccc1Br`, the growth inhibition in test [1] is 34.6%; in test [2], 19.3%; in test [3], -1.75%; in test [4], -36.4%; in test [5], -4.3%; in test [6], 8.6%.
With `CC(=O)Nc1ccc2c(c1)C(=O)c1cc(Cl)ccc1-2`, the growth inhibition was 0.25% in test [1]; -6.05% in test [2]; 5.75% in test [3]; -28.1% in test [4]; -2.05% in test [5]; -9.35% in test [6].
With `CCCCCCCCCCS(=O)(=O)CC(=O)O`, the growth inhibition is 3.8% in test [1]; -2.35% in test [2]; 14.7% in test [3]; -12.7% in test [4]; -8.3% in test [5]; -3.6% in test [6].
As to `Nc1[nH]c(=O)nc2nc(I)[nH]c12`, the growth inhibition was 5.05% in test [1]; 2.75% in test [2]; 22.7% in test [3]; -17.2% in test [4]; 22.9% in test [5]; 3.35% in test [6].
In the case of `C1CC2(CC3(C1)SCCS3)SCCS2`, the growth inhibition in test [1] is -0.3%; in test [2] it was 7.2%; in test [3], -0.85%; in test [4], -12.3%; in test [5] it was 1.55%; in test [6], 0.05%.
Turning to `Cc1ccc(S(=O)(=O)Nc2ccccc2)cc1`, the growth inhibition was 18% in test [1]; -27.9% in test [2]; 21% in test [3]; -20.2% in test [4]; 3.8% in test [5]; 37.3% in test [6].
In the case of `COC(=O)Cc1c(-c2[nH]c3ccccc3c2CC(=O)OC)[nH]c2ccccc12`, the growth inhibition in test [1] was 13.9%; in test [2] it was 7.45%; in test [3], 6%; in test [4] it was -17.4%; in test [5], 3.85%; in test [6] it was -20.8%.
As for `CCOC1OC(C(O)CO)C(O)C1O` (stereo not given), the growth inhibition is -16.9% in test [1]; -18.8% in test [2]; 5.25% in test [3]; -39.9% in test [4]; -18% in test [5]; -17% in test [6].
Consider `O=C(O)C(=Cc1ccc(Br)cc1)C(=O)O`, for which the growth inhibition in test [1] was 41.5%; in test [2], -25.8%; in test [3], 13.5%; in test [4] it was 20.8%; in test [5], 23.1%; in test [6] it was 31.9%.
For `Nc1c[nH]c(=S)s1`, the growth inhibition in test [1] was 36.9%; in test [2] it was 18.8%; in test [3], 54.7%; in test [4], 0.9%; in test [5], 39.6%; in test [6] it was 51.2%.
For `Cc1ccc(-n2cnc3c(Cl)ncnc32)cc1`, the growth inhibition is -18.1% in test [1]; -0.05% in test [2]; -12.1% in test [3]; -15.2% in test [4]; -16.8% in test [5]; 3.3% in test [6].
Regarding `COc1cc2cc3c4ccc(OC)c(OC)c4cc[n+]3c(C)c2cc1OC` (tested in a mixture with another compound), the growth inhibition was 98.1% (active) in test [1]; 97.7% (active) in test [2]; 98.8% (active) in test [3]; 98.4% (active) in test [4]; 98.2% (active) in test [5]; 98% (active) in test [6].
`C=CCC1OC(=O)CCNC(=O)C(C)N(C)C(=O)C(C(C)C)N(C)C(=O)C(C(C)CC)NC(=O)C2CCCN2C1=O` (stereo not given) (cyclo([X8]PI[NMeV][NMeA][βAla]); configuration not given here): the growth inhibition in test [1] was 15.3%; in test [2] it was 10.1%; in test [3], 5.55%; in test [4], 11.5%; in test [5], 8.35%; in test [6], 17.8%.
As for `COc1cc2c(cc1O)C(Cc1ccccc1)N(C)CC2O` (stereo not given), the growth inhibition was -12.6% in test [1]; -4.7% in test [2]; -4% in test [3]; -5.7% in test [4]; -7.55% in test [5]; 0% in test [6].
Regarding `O=C1CSC2=NC3=C(COC/C3=C\c3ccc(F)cc3)C(c3ccc(F)cc3)N12` (stereo not given), the growth inhibition in test [1] was 16.6%; in test [2], 28.3%; in test [3], 41.9%; in test [4], 21.2%; in test [5], 30.1%; in test [6], 31.2%.
In the case of `CCCCCCCCCCCCCCCCCCNC1=C(C)C(=O)C(NCCCCCCCCCCCCCCCCCC)=C(OCC)C1=O`, the growth inhibition in test [1] is 2.7%; in test [2], -2.95%; in test [3], -0.85%; in test [4], -10.8%; in test [5], -1.2%; in test [6] it was -9.5%.
